This excerpt belongs to a sample that is enriched for hits.
PI4K2A block – inhibitors of human PI4K2A; Q9BTU6; purified PI4K2A, ADP-Glo luminescence, 1 h; hits give low values; activity change, negative = inhibition, % at 76.9 µM; 0.13% of 420,000 active; AID 1346378; in the data active = activity change below about -50%; inconclusive = mostly about -30% to -49%
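PI4K2A activity was measured by ADP-Glo luminescence: enzyme (4 ug/mL stock) and phosphatidylinositol (1.2 mM stock) in Tris pH 7.5/MgCl2/EGTA/Triton X-100 buffer were reacted with ATP (300 microM stock) for one hour at ambient temperature.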
Pin1 inh – inhibitors of human Pin1. Q13526. Pin1 FP peptide displacement, HiFluor488, 10 min. Potency, µM (top dose mostly 115 µM), hits mostly inhibitors. 0.009% of 390,000 active. AID 504891; active = well fitted inhibition curve with a large enough effect in the polarisation, with a control signal flat, not every such curve was filed as active; inconclusive = small, poorly fitted or top-dose-only effect, or effect the other way, or a change in a side signal; inactive = no such curve, though single readings can be large or run the other way; the % refers to the polarisation
Target sequence (Q13526 whole entry, looked up): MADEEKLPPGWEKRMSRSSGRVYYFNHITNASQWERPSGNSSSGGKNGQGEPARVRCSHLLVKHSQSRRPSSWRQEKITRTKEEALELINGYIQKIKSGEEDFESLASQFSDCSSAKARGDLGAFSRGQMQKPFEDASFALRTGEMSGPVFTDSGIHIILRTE
PI5P4K alpha inh – PI5P4K alpha (human) kinase inhibition; 1.2% of 330,000 active; PI5P4Kalpha enzyme, ADP-Glo luminescence, 60 min; hits give low values; P48426; max response, %; AID 652105; active = max response of -50% or lower; inconclusive = between -30% and -50%; inactive = -30% or higher; note: value at the top dose of about 77 µM
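ADP-Glo luminescence end-point after a 60 min room-temperature kinase reaction. PI5P4Kalpha and substrate in HEPES pH 7.4 buffer with EGTA, 0.1% CHAPS and 5% DMSO; ATP at 5 microM final.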
PGK inhibitor – inhibitors of T. brucei phosphoglycerate kinase; PGK/GAPDH coupled, Kinase-Glo luminescence, 60 min; Potency, µM (series often up to 57.5 µM), actives largely listed as inhibitors; 0.043% of 380,000 active; note: nearly all actives have a fitted effect of over 60% in size
Target sequence (P07378 whole entry, looked up): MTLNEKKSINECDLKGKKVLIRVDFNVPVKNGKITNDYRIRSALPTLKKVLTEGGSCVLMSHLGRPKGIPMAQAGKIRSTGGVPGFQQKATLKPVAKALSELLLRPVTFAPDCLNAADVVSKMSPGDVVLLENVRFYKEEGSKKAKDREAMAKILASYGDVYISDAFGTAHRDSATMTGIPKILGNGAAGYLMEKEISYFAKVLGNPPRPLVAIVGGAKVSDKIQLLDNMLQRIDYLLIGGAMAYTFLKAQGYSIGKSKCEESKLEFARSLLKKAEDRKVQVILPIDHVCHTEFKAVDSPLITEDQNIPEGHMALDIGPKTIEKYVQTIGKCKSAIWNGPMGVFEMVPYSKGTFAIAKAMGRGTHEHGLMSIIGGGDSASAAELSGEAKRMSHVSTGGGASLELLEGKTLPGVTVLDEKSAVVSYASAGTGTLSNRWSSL
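Luminescent ATP detection (Kinase-Glo Plus) follows a 60-minute room-temperature incubation, with wells lacking PGK as controls. Buffer: 100 mM TEA (pH 7.6), 5 mM MgCl2, 0.01% Tween-20. Coupling enzyme GAPDH (100 nM final) supplies unstable 1,3-BPG in-well.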
Tb PFK inh-1 – T. brucei PFK enzyme inhibition. O15648. T. brucei PFK, ADP-Glo luminescence. Potency, µM (highest dose often 57.5 µM), usual class: inhibitors. 0.17% of 330,000 active. AID 485367; note: nearly all actives have a fitted effect of over 60% in size
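PFK 1.25 nM, F6P 0.5 mM, ATP 0.1 mM, 0.1 M TEA pH 8.0, 5 mM MgCl2, 0.01% Tween20, 0.1% BSA; 45 min RT. ADP-Glo readout. qHTS titration up to 57 uM; curves fitted, compounds curve-classed.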
Tb PFK KinaseGlo – Tb phosphofructokinase inhibition, orthogonal luminescence | 47% of 1,100 active | AID 504636 | Tb PFK enzyme, ATP depletion, Kinase-Glo Plus luminescence | shares compounds with Tb PFK inh-1 | Potency, µM (doses to about 57.5 µM); calls by dose curve; note: nearly all actives have a fitted effect of over 60% in size
Tb PFK inh-2 – T. brucei PFK enzyme inhibition, hit validation; shares compounds with Tb PFK inh-1; purified T. brucei PFK, ADP-Glo luminescence, 45 min; Potency, µM (series often up to 57.5 µM), usual class: inhibitors; 41% of 1,100 active; AID 504637; note: nearly all actives have a fitted effect of over 60% in size
Hits are given with their value; - = inactive; ? = inconclusive; . = no result given. Unless noted, calls come from the whole dose curve; as a rule, active = well fitted curve in the direction sought with a large enough effect; inconclusive = small, poorly fitted or top-dose-only effect, or another doubt; inactive = no such curve, though single readings can be large; an effect the other way counts as inactive or inconclusive.

SMILES | PI4K2A block | Pin1 inh | PI5P4K alpha inh | PGK inhibitor | Tb PFK inh-1 | Tb PFK KinaseGlo | Tb PFK inh-2
O=c1[nH]c2ccccc2n1C1CCNCC1 | - | . | . | . | . | . | .
O=[N+]([O-])/N=C1\NCCN1Cc1ccc(Cl)nc1 | - | . | . | . | . | . | .
O=c1c2ccccc2nc(/C=C\c2ccc(F)cc2)n1-c1ccccc1F | - | - | . | - | . | . | .
CCOC(=O)C1CCN(/C=C2/C(=O)NC(=O)N(Cc3ccco3)C2=O)CC1 | - | - | -72.5 | ? | ? | ? | ?
COc1ccc(Cl)cc1NC(=O)CN1C(=O)CN=C(c2ccccc2)c2cc(Cl)ccc21 | - | - | . | - | . | . | .
CCC(C(N)=O)N1CCCC1=O (stereo unspecified) | - | . | . | . | . | . | .
COc1ccc(C(=O)Nc2cccc(S(=O)(=O)NCc3ccco3)c2)cc1 | - | - | - | - | - | . | .
O=C(O)CC1S/C(=N/N=C/c2ccc(-c3ccc(Cl)cc3[N+](=O)[O-])o2)NC1=O (stereo unspecified) | - | ? | -52.4 | - | ? | - | ?
COc1ccc2cc1Oc1ccc(cc1)C[C@H]1c3cc(c(OC)cc3CCN1C)Oc1c(OC)c(OC)cc3c1[C@@H](C2)N(C)CC3 | - | - | - | - | - | . | .
Nc1nc(N2CCN(c3cccc(Cl)c3)CC2)n[nH]1 | - | - | - | - | 26.9µM | ? | -
CCSS(=O)(=O)c1cccc2cccnc12 | - | - | -83.6 | - | 21.3µM | 8.49µM | 19µM
C=CCC1([C@H](C)CCC)C(=O)NC(=O)NC1=O | - | . | . | . | . | . | .
O=C(Nc1ccc2nc(SCC(=O)N3CCCc4ccccc43)sc2c1)c1cccc(F)c1 | - | - | . | - | . | . | .
Cc1ccc(Cn2cccc(C(=O)Nc3ccc4c(c3)OCO4)c2=O)cc1 | - | - | . | - | . | . | .
CN1CCc2ccccc2Cc2[nH]c3ccccc3c2CC1 | - | - | - | - | 12µM | 15.1µM | 13.5µM
CCOc1ccc(C=NNc2ccc(S(=O)(=O)Nc3ccccc3C(=O)O)cc2[N+](=O)[O-])cc1OC | - | . | -74.3 | ? | ? | 6.01µM | 3.01µM
CCc1ccc(NC(=O)c2cccn(Cc3cccc([N+](=O)[O-])c3)c2=O)cc1 | - | - | . | - | . | . | .
CCC(=O)OCCNc1cc(Sc2nc3ccccc3[nH]2)c2nonc2c1[N+](=O)[O-] | - | - | -56.1 | - | ? | 6.01µM | 9.53µM
O=C(O)CC1S/C(=N/N=C/C=C/c2ccccc2[N+](=O)[O-])NC1=O (stereo unspecified) | - | - | - | - | ? | - | ?
O=c1c2ccccc2nc(/C=C\c2ccccc2[N+](=O)[O-])n1-c1ccccc1O | - | - | - | - | - | . | .
O=C(Nc1ccc(F)c(Cl)c1)Nn1cnnc1 | . | . | . | . | 16.9µM | ? | ?
COc1cccc(NC(=O)c2cc(-c3ccc(C)o3)nc3ccccc23)c1 | - | - | ? | - | ? | ? | ?
O=C(CN1CC=C(c2ccccc2)CC1)NC(=O)NCc1ccco1 | - | - | - | - | - | . | .
Cc1cccc(-n2c(CC3C(=O)Nc4ccc(C)cc43)nc3ccccc3c2=O)c1 (stereo unspecified) | - | ? | . | . | . | . | .
Cc1nnc(NC(=O)c2cc(-c3ccco3)nc3ccccc23)s1 | . | . | . | . | ? | 9.53µM | ?
SMILES | PI4K2A block | Pin1 inh | PI5P4K alpha inh | PGK inhibitor | Tb PFK inh-1 | Tb PFK KinaseGlo | Tb PFK inh-2
Cc1ccc(Cl)cc1N1CCN(CCN)CC1 | - | - | - | - | - | . | .
Cc1cccc(-c2nc(CN3C(=O)CN=C(c4ccccc4)c4ccccc43)c(C)o2)c1 | - | - | . | - | . | . | .
Cc1c(Nc2cc(Cl)c3nonc3c2[N+](=O)[O-])c(=O)n(-c2ccccc2)n1C | ? | - | - | - | ? | ? | ?
O=[N+]([O-])c1ccc(OP(=O)(O)Oc2ccc([N+](=O)[O-])cc2)cc1 | - | - | - | - | . | . | .
COc1cccc(OP(=O)(Nc2ccccc2)Oc2cccc(OC)c2)c1 | - | - | - | - | - | . | .
S=C(NCCN1CCOCC1)N1CCN(c2cccc(Cl)c2)CC1 | - | - | - | - | ? | ? | 26.9µM
O=c1[nH]c(=S)n(Cc2ccco2)c(O)c1C=NCc1cccs1 | -56.6 | ? | -69.2 | - | ? | ? | -
C=CCN(CC#CCO)Cc1ccc(OC)cc1OC | - | . | . | . | . | . | .
Cc1ccc(C(=O)NNC(=O)CNc2cccc(Cl)c2)cc1 | - | - | - | - | 19µM | 12µM | 23.9µM
COc1ccc(C(CNC(=O)Cc2ccc(Cl)c(Cl)c2)N(C)C)cc1 (stereo unspecified) | - | - | - | - | - | . | .
CN1CC[C@@]2(C)c3cc(OC(=O)Nc4ccccc4)ccc3N(C)[C@@H]12 | - | . | . | . | . | . | .
COc1cccc(C(=O)NNC(=O)Cc2ccc([N+](=O)[O-])cc2)c1 | - | - | - | - | ? | ? | ?
O=C1C(=O)c2cccc3cccc1c23 | - | - | - | - | - | . | .
COCCNC(=O)c1c(NC(=O)c2ccc(Br)o2)n(Cc2ccccc2)c2nc3ccccc3nc12 | - | - | - | - | - | . | .
O=C(N/N=C/c1c(O)n(-c2ccccc2)c(=O)[nH]c1=O)c1ccncc1 | - | ? | - | - | - | . | .
COC(=O)/C(C#N)=C(/Nc1ccc(F)c(Cl)c1)C(F)(F)F | - | - | - | - | 26.9µM | 12µM | 26.9µM
Nc1nc(SCc2ccc(Cl)c(Cl)c2)n[nH]1 | - | - | - | - | 13.5µM | 9.53µM | 13.5µM
CN1c2ccc(Br)cc2[C@@H]2NCC[C@@H]2[C@@H]1CO | - | . | . | . | . | . | .
CNc1cc(Cl)c2nonc2c1[N+](=O)[O-] | - | - | - | - | - | . | .
Cc1cc(C)n2c(=S)[nH]nc2n1 | - | - | -75.9 | - | ? | 26.9µM | ?
S=P(c1ccccc1)(c1ccccc1)c1c[nH]c2ccccc12 | . | - | . | . | . | . | .
CCOc1ccc2nc(NC(=O)c3cccn(Cc4ccc(Cl)cc4)c3=O)sc2c1 | - | - | . | - | . | . | .
CN1CCN(S(=O)(=O)c2ccc(NC(=O)Cc3ccc([N+](=O)[O-])cc3)cc2)CC1 | - | - | - | - | 16.9µM | 6.01µM | 12µM
CCOC(=O)c1cnc2c(ccc3ccccc32)c1Nc1ccc(C(C)=O)cc1 | - | - | . | - | . | . | .
CCCn1c(=O)c2[nH]c(C3CCCC3)nc2n(CCCOC(=O)c2ccc(S(=O)(=O)F)cc2)c1=O | - | . | . | . | . | . | .
O=C(COc1ccc([N+](=O)[O-])cc1)Nc1cc(C(=O)O)cc(C(=O)O)c1 | - | - | - | - | ? | 13.5µM | 26.9µM
CC(C)(C)NC(=O)C1CN=C(c2ccccc2)c2cc(Cl)ccc2N1C(=O)C1CCC1 (stereo unspecified) | - | . | . | . | . | . | .

From PubChem BioAssay
